Assay outcomes deposited in PubChem BioAssay by National Center for Advancing Translational Sciences (NCATS).
LDHA block – blocks human lactate dehydrogenase A; purified LDHA, NADH/diaphorase-resazurin fluorescence; hits give low values; activity change, % (values are at about 110 or 230 µM); 0.15% of 480,000 active; AID 1347041; in the data active = activity change below about -30%; inconclusive = mostly about -25% to -30%;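 note: plate controls were DMSO wells for no effect and wells without enzyme for full effect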
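Human LDH5 (2 nM) was incubated with 0.06 mM NADH and 0.2 mM pyruvate for 5 min at room temperature in Tris pH 7.4. Remaining NADH was coupled through diaphorase/resazurin, and resorufin fluorescence was read at 0 and 20 min.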
aSyn yeast inh – inhibitors of alpha-synuclein toxicity in yeast. Yeast expressing alpha-synuclein, growth rescue, BacTiter-Glo, 24 h. Potency, µM (doses to about 46.1 µM), inactives show top-dose growth rescue (activation), usual class: activators. 0.14% of 370,000 active; note: potency is the fitted concentration of half-maximal effect; % of control where 0% means no effect; nearly all actives have a fitted effect of over 65% in size
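Readout is rescue of growth in alpha-synuclein-expressing yeast, so inhibitors of toxicity appear as activators. Growth after 24 hr at 30 deg C in galactose medium is quantified by luminescence.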
IDH1 R132H inh – human IDH1 R132H inhibition; O75874; IDH1-R132H enzyme, NADPH consumption, diaphorase/resazurin fluorescence; Potency, µM (titrated, usually from 76.6 µM), for inactives: at the highest dose activity change, negative = inhibition, most hits filed as inhibitors; 0.093% of 390,000 active; AID 602179; note: potency is the fitted concentration of half-maximal effect; % is set by controls: 0 for no effect and ±100 for the full control effect; nearly all actives have a fitted effect of over 65% in size
Target sequence (O75874 whole entry R132H, stated change not applied): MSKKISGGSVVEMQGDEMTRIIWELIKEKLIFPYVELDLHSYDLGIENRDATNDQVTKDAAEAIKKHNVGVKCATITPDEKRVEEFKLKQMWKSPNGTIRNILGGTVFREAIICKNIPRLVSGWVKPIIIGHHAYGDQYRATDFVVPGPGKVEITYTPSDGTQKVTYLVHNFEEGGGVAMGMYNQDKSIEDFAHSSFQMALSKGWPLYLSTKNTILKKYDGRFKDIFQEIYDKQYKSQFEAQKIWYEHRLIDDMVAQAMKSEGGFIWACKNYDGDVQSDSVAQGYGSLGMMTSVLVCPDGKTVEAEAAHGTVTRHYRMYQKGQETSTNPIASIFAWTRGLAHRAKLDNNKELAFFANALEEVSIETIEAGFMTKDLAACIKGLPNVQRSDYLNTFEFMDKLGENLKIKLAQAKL
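IDH1-R132H (0.5 ug/mL) preincubated 30 min with compound, then NADPH (0.016 mM) and alpha-KG (2 mM) added; 80 min at RT, pH 7.5. Remaining NADPH coupled via diaphorase/resazurin to fluorescence (540/590 nm); concentration-response curves normalized to no-enzyme control.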
FUS yeast rescue – FUS proteinopathy suppression in yeast; Potency, µM (doses to about 76.6 µM), hits mostly activators; S. cerevisiae FUS-expressing, growth rescue, OD600, 24 h; 0.24% of 390,000 active; AID 1347120;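 note: potency is the fitted concentration of half-maximal effect; plate controls were DMSO vehicle for no effect and reference control for full effect; nearly all actives have a fitted effect of over 55% in size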
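Toxicity suppression screen in FUS-yeast. Cells induced with 2% galactose, starting OD 0.005, treated 24hr at 30C with compounds at multiple final concentrations; growth by OD600.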
TDP43 rescue – inhibitors of TDP-43 toxicity in yeast; TDP-43 expressing yeast growth rescue, BacTiter-Glo, 24 h; Potency, µM (highest dose often 46.1 µM), without a hit: top-dose growth rescue (activation), actives largely listed as activators; 1.8% of 410,000 active; AID 652104; note: potency is the fitted concentration of half-maximal effect; % of control where 0% means no effect; nearly all actives have a fitted effect of over 50% in size
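Readout is BacTiter-Glo luminescence of cell growth, so inhibitors register as activators. TDP-43-expressing yeast at OD600=0.02 in galactose medium, after raffinose pregrowth to mid-log, were incubated with compound for 24 hr at 30 deg C.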
Abeta yeast res – compounds reversing amyloid beta toxicity in yeast | AID 1347071 | Potency, µM (top dose mostly 46.1 µM), actives largely listed as activators | yeast expressing A-beta42, growth rescue, OD600, 48 h; response scale: 0% DMSO, 100% iron-clioquinol control | 0.063% of 410,000 active; note: potency is the fitted concentration of half-maximal effect; nearly all actives have a fitted effect of over 55% in size
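Yeast A-beta toxicity model in growth medium with pinned compounds, 48 h at 30 C; growth read as absorbance at 600 nm. Normalized to FeCl3/clioquinol equimolar mix (positive) and DMSO (negative).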
* = called active by the depositor. An excerpt weighted towards active compounds, which were near 2% of everything screened. Unless noted, calls come from the whole dose curve; as a rule, active = well fitted curve in the direction sought with a large enough effect; inconclusive = small, poorly fitted or top-dose-only effect, or another doubt; inactive = no such curve, though single readings can be large; an effect the other way counts as inactive or inconclusive.

CCOC(=O)[C@H]1[C@H]2COc3ccc(Cl)cc3[C@@H]2N2C(=O)c3cc(Cl)ccc3NC(=O)[C@@]12C was read as LDHA block -5.2, aSyn yeast inh -4.7%, IDH1 R132H inh -7.2%, FUS yeast rescue inactive, TDP43 rescue 7.8% and Abeta yeast res 3.55µM*.
Screening C[C@@H]1CCCCO[C@@H](CN(C)Cc2ccc(Cl)c(Cl)c2)[C@@H](C)CN([C@H](C)CO)C(=O)c2cc(NC(=O)Nc3ccccc3)ccc2O1 returned LDHA block -0.7, aSyn yeast inh -2.4%, FUS yeast rescue 28.2µM*, TDP43 rescue -3.5% and Abeta yeast res inactive.
C#CCSc1nnc(CSc2nc3ccccc3s2)n1-c1ccccc1 was read as LDHA block -6.7, aSyn yeast inh -12.1%, IDH1 R132H inh -2.3%, FUS yeast rescue inactive, TDP43 rescue 22.4µM* and Abeta yeast res inactive.
Cc1ccccc1NC1=C(Cl)C(=O)OC1OC(=O)c1ccccc1C (stereo not given) was read as LDHA block -7.2, aSyn yeast inh 5.6%, IDH1 R132H inh -7.0%, FUS yeast rescue inactive, TDP43 rescue 20µM* and Abeta yeast res inactive.
For COc1ccc(C(=O)Nc2cccc(/C=C(/C#N)C(=O)NC3CC3)c2)cc1 the results were LDHA block 9.3.
O=C(O)c1cnc(-c2ccccc2)nc1Sc1ccccc1Cl was read as LDHA block -30.9*, aSyn yeast inh 5.2%, IDH1 R132H inh -4.9%, FUS yeast rescue inactive, TDP43 rescue 10.4% and Abeta yeast res inactive.
`Cc1ccc(Cl)cc1N1CCN(C(=O)c2cnc(N3CCOCC3)c3ccccc23)CC1` gave LDHA block -2.3, IDH1 R132H inh -10.7%, FUS yeast rescue 15.8µM*, TDP43 rescue 22.4µM* and Abeta yeast res inactive.
Screening CC(=O)N1CCc2nc3sc(C(=O)c4ccc(F)cc4)c(N)c3c(C(F)(F)F)c2C1 returned LDHA block -3.5, IDH1 R132H inh 36.5%, FUS yeast rescue inactive, TDP43 rescue 28.2µM* and Abeta yeast res inactive.
For CC(C)(C)c1ccc(OCCC(=O)OCC(=O)NC2CC2)cc1 the results were LDHA block -0.8, aSyn yeast inh inconclusive, IDH1 R132H inh 4.1%, FUS yeast rescue inactive, TDP43 rescue 12.6µM* and Abeta yeast res inactive.
`O=C(CCc1cc(Cl)no1)N(CCS(=O)(=O)N1CCOCC1)Cc1ccncc1` gave LDHA block -8.9.
`Cc1c(-c2ccc(Cl)cc2)oc(=O)c2c(N)n(-c3ccccc3)nc12` gave LDHA block -10.0, aSyn yeast inh -0.5%, IDH1 R132H inh -5.2%, TDP43 rescue -6.2% and Abeta yeast res inactive.
For COc1cc2c(c(OC)c1)C(c1ccc(F)c(Br)c1)C1=C(CCCC1=O)N2 (stereo not given) the results were LDHA block 12.6.
For CC(C)(C)c1ccc(CC(=O)N2CCC2(C)C(=O)Nc2cnc3ccccc3c2)cc1 (stereo not given) the results were LDHA block 0.9, aSyn yeast inh inconclusive, FUS yeast rescue inconclusive, TDP43 rescue 17.8µM* and Abeta yeast res inactive.
For COc1ccccc1-n1[nH]c(C)c(Cc2ccccc2Cl)c1=O the results were LDHA block -43.5*.
Cc1cc(OCC(=O)NNC(=O)c2cnccn2)cc(C)c1Cl was read as LDHA block -0.5, aSyn yeast inh 17.8µM*, IDH1 R132H inh -5.5%, FUS yeast rescue inactive, TDP43 rescue inconclusive and Abeta yeast res inconclusive.
For COc1cccc(N2Cc3nc(=O)n(CC(=O)NCc4ccccc4)n3C2=O)c1 the results were LDHA block -2.7.
`O=C(c1ccc(F)cc1)N1c2ncnn2C2(CCCCC2)[C@@H]2CCCC[C@@H]21` gave LDHA block -3.8, IDH1 R132H inh -8.9%, FUS yeast rescue inactive, TDP43 rescue inconclusive and Abeta yeast res inactive.
`CCCOC(=O)c1ccc(OC(=O)CCCOc2ccc(Cl)cc2Cl)cc1` gave LDHA block 7.4.
For CN(C)NC(=S)NC(=O)C12CC3CC(CC(C3)C1)C2 the results were LDHA block -6.6, aSyn yeast inh -0.3%, IDH1 R132H inh 30.7%, FUS yeast rescue inactive, TDP43 rescue 3.2% and Abeta yeast res inactive.
For CC(=O)c1cccc(OC(C)C(=O)C(C#N)C(=O)NC2CC2)c1 (stereo not given) the results were LDHA block 4.5.
COc1cc2ccccc2cc1C(=O)Nc1ccccc1SCC(N)=O was read as LDHA block 0.2.
`Cc1nc2cc(NC(C)C(=O)Nc3ccc(C(C)C)cc3)ccc2o1` (stereo not given) gave LDHA block 87.5.
Screening Cc1c(C(=O)Nc2cccnc2)oc2ccc(Br)cc12 returned LDHA block -6.1, aSyn yeast inh -11.3%, IDH1 R132H inh 16.8%, FUS yeast rescue inactive, TDP43 rescue 8.91µM* and Abeta yeast res inactive.
`CN(CC(=O)NC(=O)NCc1ccccc1)C1CCCc2ccccc21` (stereo not given) gave LDHA block 6.6.
`O=C(CSc1c(Cl)cccc1Cl)NC1CCCc2ccccc21` (stereo not given) gave LDHA block -3.8, aSyn yeast inh 17.0%, IDH1 R132H inh 5.3%, TDP43 rescue 20.4% and Abeta yeast res inactive.
`Cn1nc(-c2ccccc2)c(CO)c1Oc1cccc(C(F)(F)F)c1` gave LDHA block -1.5, aSyn yeast inh 3.6%, IDH1 R132H inh 5.0%, FUS yeast rescue inactive, TDP43 rescue 11.2µM* and Abeta yeast res inactive.
Screening COc1cccc(NC(=S)NC(C)c2ccc(OC)c(OC)c2)c1 (stereo not given) returned LDHA block -10.6, aSyn yeast inh 1.2%, IDH1 R132H inh 1.5%, FUS yeast rescue inactive, TDP43 rescue -3.0% and Abeta yeast res inactive.
Screening CCc1c(C)sc(NC(=O)c2ccc(F)cc2)c1C#N returned LDHA block 5.6.
`CCCN1C(=O)/C(=C\c2ccncc2)SC1=Nc1ccccc1` gave LDHA block 2.2, aSyn yeast inh -3.7%, IDH1 R132H inh -2.7%, TDP43 rescue inconclusive and Abeta yeast res inactive.
For Cc1cc(=O)oc2cc(OCC(=O)NCCN(C)C)c(Cl)cc12 the results were LDHA block -2.4.
`CCN(C(=O)COC(=O)c1ccc2ccccc2n1)c1ccccc1` gave LDHA block -10.8.
`Cn1c(-c2ccccc2)csc1=N` gave LDHA block -49.2*.
Cc1cccc(NC(=S)NNc2cccc(Cl)c2)c1 was read as LDHA block 10.4, aSyn yeast inh 12.6%, IDH1 R132H inh -0.1%, FUS yeast rescue inactive, TDP43 rescue 10.7% and Abeta yeast res 12.6µM*.
